Assay [1] addresses T1, Tyrosine-protein kinase receptor TYRO3 (Homo sapiens) (UniProt Q06418).
T1 sequence (whole entry): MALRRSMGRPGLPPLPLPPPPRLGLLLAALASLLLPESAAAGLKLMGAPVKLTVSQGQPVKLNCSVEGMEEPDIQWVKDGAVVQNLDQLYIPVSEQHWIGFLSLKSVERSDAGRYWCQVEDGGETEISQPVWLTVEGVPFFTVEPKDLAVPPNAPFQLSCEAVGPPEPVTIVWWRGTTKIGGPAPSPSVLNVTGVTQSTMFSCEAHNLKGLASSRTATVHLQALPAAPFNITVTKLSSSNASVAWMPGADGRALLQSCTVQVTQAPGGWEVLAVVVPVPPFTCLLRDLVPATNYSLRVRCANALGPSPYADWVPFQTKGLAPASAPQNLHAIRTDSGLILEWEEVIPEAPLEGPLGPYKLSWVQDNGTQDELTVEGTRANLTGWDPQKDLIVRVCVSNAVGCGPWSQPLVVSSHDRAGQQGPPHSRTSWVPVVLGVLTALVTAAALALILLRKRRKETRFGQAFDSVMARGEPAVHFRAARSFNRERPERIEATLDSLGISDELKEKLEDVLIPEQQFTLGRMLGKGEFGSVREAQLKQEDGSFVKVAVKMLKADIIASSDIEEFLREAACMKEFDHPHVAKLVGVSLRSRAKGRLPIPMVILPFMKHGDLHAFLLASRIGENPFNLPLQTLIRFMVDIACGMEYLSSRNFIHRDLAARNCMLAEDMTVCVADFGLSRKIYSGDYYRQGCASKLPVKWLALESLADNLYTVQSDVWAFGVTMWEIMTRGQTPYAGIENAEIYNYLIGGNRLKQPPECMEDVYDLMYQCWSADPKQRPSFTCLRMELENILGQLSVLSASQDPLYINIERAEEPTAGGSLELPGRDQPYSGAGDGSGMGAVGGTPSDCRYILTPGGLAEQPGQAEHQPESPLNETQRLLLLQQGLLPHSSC
The note with it: at 1 µM.

The target of assay [2] is Tyrosine-protein kinase Yes (Homo sapiens) (UniProt P07947). To be noted: at 0.1 µM.
Tyrosine-protein kinase Yes (Homo sapiens), sequence (P07947 2-543 limits assumed): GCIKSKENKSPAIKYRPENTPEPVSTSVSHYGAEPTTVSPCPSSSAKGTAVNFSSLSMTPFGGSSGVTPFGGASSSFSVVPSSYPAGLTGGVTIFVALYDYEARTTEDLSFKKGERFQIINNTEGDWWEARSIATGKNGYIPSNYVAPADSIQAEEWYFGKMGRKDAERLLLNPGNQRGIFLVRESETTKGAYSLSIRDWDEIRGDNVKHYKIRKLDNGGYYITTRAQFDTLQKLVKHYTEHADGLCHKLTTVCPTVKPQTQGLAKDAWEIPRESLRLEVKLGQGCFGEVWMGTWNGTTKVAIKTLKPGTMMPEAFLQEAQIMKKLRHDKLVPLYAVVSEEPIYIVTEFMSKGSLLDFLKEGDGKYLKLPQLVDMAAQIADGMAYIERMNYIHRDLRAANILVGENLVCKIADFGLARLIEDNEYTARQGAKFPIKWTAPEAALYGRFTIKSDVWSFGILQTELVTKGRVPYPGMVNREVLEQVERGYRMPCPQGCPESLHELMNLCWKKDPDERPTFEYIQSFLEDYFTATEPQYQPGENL
For assay [3] the target is unchanged. To be noted: at 1 µM.
The target of assay [4] is T2, Tyrosine-protein kinase ZAP-70 (Homo sapiens) (UniProt P43403).
T2 sequence (whole entry): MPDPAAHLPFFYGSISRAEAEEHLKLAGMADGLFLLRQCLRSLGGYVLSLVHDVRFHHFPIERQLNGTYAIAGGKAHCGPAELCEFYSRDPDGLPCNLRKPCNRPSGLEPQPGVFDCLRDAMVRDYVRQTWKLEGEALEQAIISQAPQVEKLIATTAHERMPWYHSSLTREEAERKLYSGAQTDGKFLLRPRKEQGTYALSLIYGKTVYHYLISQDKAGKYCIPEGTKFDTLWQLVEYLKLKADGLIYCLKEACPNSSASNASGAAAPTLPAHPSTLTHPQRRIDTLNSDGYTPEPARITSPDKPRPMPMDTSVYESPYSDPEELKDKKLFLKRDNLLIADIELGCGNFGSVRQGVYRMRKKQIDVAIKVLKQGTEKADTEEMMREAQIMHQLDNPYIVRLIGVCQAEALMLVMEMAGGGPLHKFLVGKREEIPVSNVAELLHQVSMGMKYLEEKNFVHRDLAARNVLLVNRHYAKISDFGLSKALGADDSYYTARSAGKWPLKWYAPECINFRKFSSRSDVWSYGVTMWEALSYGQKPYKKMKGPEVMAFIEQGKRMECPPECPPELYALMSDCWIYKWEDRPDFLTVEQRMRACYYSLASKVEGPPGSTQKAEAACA
The note with it: at 0.1 µM.

Assay [5] concerns the target T2, Tyrosine-protein kinase ZAP-70 (Homo sapiens). To be noted: at 1 µM.
Assay [6] addresses Serine/threonine-protein kinase B-raf (Homo sapiens) (UniProt P15056). The note with it: at 0.1 µM.
Assay [7] has the same target. The note with it: at 1 µM.
The test system of assay [8] is Serine/threonine-protein kinase B-raf (Homo sapiens), P15056 [V600E]. To be noted: at 0.1 µM.
Serine/threonine-protein kinase B-raf (Homo sapiens), P15056 [V600E], sequence (P15056 whole entry V600E): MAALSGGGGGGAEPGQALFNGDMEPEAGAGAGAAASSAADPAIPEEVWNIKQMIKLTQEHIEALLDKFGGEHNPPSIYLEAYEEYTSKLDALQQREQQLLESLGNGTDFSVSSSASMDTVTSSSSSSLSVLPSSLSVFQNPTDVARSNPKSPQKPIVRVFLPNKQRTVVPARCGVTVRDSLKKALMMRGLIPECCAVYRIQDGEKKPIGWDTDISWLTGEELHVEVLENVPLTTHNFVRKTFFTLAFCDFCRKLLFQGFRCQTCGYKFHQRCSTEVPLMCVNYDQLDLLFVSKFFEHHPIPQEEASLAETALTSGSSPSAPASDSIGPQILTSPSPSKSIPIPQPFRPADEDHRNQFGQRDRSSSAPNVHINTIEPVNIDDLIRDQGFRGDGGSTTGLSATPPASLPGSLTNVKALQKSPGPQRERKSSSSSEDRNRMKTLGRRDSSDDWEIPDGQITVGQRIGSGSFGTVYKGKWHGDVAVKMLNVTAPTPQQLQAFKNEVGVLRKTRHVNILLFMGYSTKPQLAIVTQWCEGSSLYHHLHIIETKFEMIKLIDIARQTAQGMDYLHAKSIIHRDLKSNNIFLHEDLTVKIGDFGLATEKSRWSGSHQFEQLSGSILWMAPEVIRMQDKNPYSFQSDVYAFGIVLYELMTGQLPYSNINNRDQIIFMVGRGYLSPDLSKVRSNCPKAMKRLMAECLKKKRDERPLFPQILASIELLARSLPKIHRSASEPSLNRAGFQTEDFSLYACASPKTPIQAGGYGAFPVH
Assay [9] has the same test system. To be noted: at 1 µM.
The target of assay [10] is RAF proto-oncogene serine/threonine-protein kinase (Homo sapiens) (UniProt P04049). The note with it: at 0.1 µM.
RAF proto-oncogene serine/threonine-protein kinase (Homo sapiens), sequence (P04049 whole entry): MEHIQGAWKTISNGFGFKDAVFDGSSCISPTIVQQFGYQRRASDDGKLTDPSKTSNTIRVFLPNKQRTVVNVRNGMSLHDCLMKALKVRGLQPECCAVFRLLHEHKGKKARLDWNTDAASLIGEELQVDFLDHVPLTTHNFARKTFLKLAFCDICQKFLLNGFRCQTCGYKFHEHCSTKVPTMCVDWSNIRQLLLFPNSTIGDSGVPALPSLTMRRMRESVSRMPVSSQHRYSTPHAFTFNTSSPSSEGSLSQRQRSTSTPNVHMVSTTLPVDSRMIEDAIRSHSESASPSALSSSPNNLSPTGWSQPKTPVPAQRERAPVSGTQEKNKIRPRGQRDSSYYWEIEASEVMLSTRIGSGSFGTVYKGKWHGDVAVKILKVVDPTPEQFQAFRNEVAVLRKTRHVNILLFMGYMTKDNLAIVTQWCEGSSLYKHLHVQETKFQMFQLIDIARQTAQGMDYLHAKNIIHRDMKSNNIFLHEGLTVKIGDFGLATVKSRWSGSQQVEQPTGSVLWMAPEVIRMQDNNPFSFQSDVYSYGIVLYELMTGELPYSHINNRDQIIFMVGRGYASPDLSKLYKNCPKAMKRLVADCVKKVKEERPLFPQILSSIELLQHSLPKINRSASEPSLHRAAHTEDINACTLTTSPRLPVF
For assay [11], the target named is T3, Interleukin-1 receptor-associated kinase 4 (Homo sapiens) (UniProt Q9NWZ3).
T3 sequence (whole entry): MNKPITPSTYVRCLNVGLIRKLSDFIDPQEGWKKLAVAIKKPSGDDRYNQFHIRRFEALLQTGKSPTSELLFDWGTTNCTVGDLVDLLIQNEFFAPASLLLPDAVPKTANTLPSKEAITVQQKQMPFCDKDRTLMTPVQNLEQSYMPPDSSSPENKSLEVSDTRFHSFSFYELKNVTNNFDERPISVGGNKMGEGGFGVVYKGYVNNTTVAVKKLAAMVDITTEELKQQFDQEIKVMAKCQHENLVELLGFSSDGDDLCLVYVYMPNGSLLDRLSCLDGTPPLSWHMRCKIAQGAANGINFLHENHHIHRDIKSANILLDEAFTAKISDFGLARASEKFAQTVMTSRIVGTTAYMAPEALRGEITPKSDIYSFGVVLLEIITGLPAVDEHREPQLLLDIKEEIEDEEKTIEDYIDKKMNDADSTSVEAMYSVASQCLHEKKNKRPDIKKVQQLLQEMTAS
To be noted: at 0.1 µM.

The target of assay [12] is T3, Interleukin-1 receptor-associated kinase 4 (Homo sapiens). To be noted: at 1 µM.
The target in assay [13] is Leucine-rich repeat serine/threonine-protein kinase 2 (Homo sapiens) (UniProt Q5S007). To be noted: at 0.1 µM.
Leucine-rich repeat serine/threonine-protein kinase 2 (Homo sapiens), sequence (Q5S007 whole entry): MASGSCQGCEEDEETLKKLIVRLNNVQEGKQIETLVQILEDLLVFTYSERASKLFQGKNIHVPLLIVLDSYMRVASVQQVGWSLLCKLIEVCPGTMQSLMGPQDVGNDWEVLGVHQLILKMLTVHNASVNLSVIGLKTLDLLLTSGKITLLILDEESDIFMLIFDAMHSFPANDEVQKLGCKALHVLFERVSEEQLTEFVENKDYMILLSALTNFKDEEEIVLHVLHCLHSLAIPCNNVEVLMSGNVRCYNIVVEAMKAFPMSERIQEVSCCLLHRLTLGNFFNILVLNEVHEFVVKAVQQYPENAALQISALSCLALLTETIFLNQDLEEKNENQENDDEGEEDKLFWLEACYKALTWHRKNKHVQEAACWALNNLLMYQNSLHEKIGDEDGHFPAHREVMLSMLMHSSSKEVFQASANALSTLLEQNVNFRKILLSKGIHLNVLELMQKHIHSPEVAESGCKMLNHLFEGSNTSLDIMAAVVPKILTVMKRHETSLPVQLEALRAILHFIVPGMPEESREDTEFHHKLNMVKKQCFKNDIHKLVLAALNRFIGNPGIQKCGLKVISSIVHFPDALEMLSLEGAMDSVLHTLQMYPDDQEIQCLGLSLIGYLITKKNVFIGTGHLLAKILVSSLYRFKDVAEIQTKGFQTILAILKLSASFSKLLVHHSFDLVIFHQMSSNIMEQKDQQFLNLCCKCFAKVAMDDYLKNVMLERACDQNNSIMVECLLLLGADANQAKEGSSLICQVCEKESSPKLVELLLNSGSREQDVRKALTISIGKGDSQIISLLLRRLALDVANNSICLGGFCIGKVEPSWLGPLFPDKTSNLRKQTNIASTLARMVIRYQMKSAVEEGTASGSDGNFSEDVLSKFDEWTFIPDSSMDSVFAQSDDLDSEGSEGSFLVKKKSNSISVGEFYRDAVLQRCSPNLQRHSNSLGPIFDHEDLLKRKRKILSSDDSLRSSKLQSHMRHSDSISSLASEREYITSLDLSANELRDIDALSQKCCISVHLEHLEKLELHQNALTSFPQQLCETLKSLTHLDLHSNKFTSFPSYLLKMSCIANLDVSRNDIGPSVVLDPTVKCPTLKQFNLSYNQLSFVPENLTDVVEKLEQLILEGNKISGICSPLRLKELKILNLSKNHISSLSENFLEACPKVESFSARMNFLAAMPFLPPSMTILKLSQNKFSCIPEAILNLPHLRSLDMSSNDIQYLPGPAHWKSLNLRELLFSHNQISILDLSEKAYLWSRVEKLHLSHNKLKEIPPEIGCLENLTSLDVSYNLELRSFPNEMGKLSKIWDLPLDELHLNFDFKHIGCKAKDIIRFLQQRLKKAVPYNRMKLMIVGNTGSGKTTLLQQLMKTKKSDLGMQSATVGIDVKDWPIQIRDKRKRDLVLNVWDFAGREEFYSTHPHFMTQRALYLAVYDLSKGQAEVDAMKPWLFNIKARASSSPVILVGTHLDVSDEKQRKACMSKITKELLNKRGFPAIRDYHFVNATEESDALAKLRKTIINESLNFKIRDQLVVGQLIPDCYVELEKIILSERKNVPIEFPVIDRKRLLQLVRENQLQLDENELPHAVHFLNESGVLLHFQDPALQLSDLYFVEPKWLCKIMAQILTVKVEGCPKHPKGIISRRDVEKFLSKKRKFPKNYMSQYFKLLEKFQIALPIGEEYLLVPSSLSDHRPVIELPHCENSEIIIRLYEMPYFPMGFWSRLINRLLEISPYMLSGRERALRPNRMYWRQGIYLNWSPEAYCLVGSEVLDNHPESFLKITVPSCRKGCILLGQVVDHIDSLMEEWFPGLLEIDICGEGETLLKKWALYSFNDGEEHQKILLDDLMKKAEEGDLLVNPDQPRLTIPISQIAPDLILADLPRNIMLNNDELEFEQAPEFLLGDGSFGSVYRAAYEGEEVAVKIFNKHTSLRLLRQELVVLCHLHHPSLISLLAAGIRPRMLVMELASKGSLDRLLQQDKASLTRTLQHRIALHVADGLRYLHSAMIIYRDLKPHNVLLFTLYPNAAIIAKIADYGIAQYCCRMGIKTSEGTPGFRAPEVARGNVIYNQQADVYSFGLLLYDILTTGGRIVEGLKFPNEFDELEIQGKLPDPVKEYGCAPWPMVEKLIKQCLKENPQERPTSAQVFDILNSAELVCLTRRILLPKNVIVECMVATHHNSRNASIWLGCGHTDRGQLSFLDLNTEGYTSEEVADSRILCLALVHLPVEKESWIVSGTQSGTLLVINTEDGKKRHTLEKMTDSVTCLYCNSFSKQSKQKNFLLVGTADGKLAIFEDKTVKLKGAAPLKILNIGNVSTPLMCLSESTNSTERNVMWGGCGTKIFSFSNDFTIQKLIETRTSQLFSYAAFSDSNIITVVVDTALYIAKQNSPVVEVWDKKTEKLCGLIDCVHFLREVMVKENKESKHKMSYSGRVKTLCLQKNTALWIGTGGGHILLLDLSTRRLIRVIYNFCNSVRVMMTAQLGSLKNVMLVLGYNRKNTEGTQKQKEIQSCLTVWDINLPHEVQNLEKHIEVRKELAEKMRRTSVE
Assay [14] shares this target. The note with it: at 1 µM.
The test system of assay [15] is Leucine-rich repeat serine/threonine-protein kinase 2 (Homo sapiens), Q5S007 [G2019S]. The note with it: at 0.1 µM.
Leucine-rich repeat serine/threonine-protein kinase 2 (Homo sapiens), Q5S007 [G2019S], sequence (Q5S007 whole entry G2019S): as the sequence (Q5S007 whole entry) above, with G2019S counted along it
Assay [16] shares this test system. The note with it: at 1 µM.
Assay [17] concerns the target RAF proto-oncogene serine/threonine-protein kinase (Homo sapiens) (UniProt P04049). The note with it: at 1 µM.

Serine/threonine-protein kinase B-raf (Homo sapiens), sequence (P15056 whole entry): as the sequence (P15056 whole entry V600E) above, with E600V counted along it

For orientation: inhibition means the change of the read-out against control, counted positive when it falls. In the case of `Cc1cccc(-c2n[nH]cc2-c2ccc3ncccc3n2)n1`, the inhibition in assay [1] turned out to be 1.88%; in assay [2] it was 1.95%; in assay [3], 9.98%; in assay [4], 3.21%; in assay [5], 1.47%; in assay [6], 1.47%. In addition, the inhibition is 1.32% in assay [7]; 0.26% in assay [8]; 1.23% in assay [9]; -0.77% in assay [10]; 1.85% in [11]; 0.21% in assay [12]. The inhibition came to 1.67% in [13], 10.1% in assay [14], 2.43% in assay [15] and 10.6% in assay [16].
On to `CCn1c(-c2nonc2N)nc2cncc(C(=O)N3CCNCC3)c21`, for which the inhibition in [1] stood at 2.14%; in assay [2], 2.93%; in [3], 3.85%; in [4], 2.85%; in assay [5] it was 4.99%; in [6] it was 9.15%. In addition, the inhibition in assay [7] is 11.5%; in [8], 6.08%; in assay [9], 5.58%; in assay [10], 4.15%; in [17], -2.31%; in assay [11], 2.74%. Further, the inhibition in assay [12] came to 3.54%; in assay [13], 1.69%; in [14], 0.35%; in [15] it was 3.72%; in [16] it was 7.17%.
Consider `CC(C)=Cc1cccc2c1/C(=N/Nc1ccc(S(N)(=O)=O)cc1)C(=O)N2`, for which the inhibition was found to be 9.24% in assay [1]; 2.28% in assay [2]; 18% in assay [3]; 4.6% in [4]; 4.98% in [5]; 0.07% in [6]. Moreover, the inhibition in [7] was 2.13%; in assay [8] it was 0.1%; in assay [9], 2.83%; in assay [10], 3.26%; in assay [17], -1.14%; in assay [11], -0.76%. Besides, the inhibition in assay [12] came out at 0.79%; in [13], 14.9%; in assay [14], 65.4%; in assay [15] it was 17.7%; in assay [16], 60.9%.
With `Cn1cc(C=C2C(=O)Nc3cccnc32)c2ccccc21`, the inhibition worked out at 13.2% in assay [1]; 5.4% in [2]; 45.1% in assay [3]; 1.96% in assay [4]; 11.5% in [5]; 3.28% in assay [6]. Further, the inhibition in assay [7] was 6.52%; in assay [8] it was 2.79%; in [9], 5.11%; in assay [10] it was -3.3%; in [11] it was 6.41%; in assay [12], 5.04%. The inhibition turned out to be 8.55% in [13], 20.8% in [14], 15% in assay [15] and 55.4% in assay [16].
Turning to `CCN1CCC(CC(=O)Nc2n[nH]c3nc(-c4cccs4)c(Br)cc23)CC1`, the inhibition in [1] was 0.12%; in assay [2], -2.01%; in assay [3] it was 2.56%; in assay [4] it was -3.15%; in assay [5] it was -1.71%; in [6] it was -3.34%. Besides, the inhibition in assay [7] is -4.88%; in assay [8], -3.29%; in [9] it was -4.51%; in assay [10] it was 3.42%; in assay [17], 1.23%; in assay [11], -3.96%. For the same compound, the inhibition is -0.76% in assay [12]; -0.41% in [13]; 2.42% in [14]; 0.89% in [15]; 2.44% in assay [16].
`COc1cc(C=NNc2ncnc3c2cnn3-c2ccccc2)ccc1O`: the inhibition in assay [1] was 33.5%; in assay [2], 21.5%; in [3], 64.9%; in [4], 3.12%; in assay [5], 9.72%; in assay [6] it was 2.6%. Further, the inhibition in assay [7] was 2.66%; in [8] it was 2.03%; in [9] it was 2.54%; in assay [10] it was -0.56%; in assay [17], -6.14%; in assay [11], -2.02%. The inhibition is 3.98% in assay [12]; 7.59% in [13]; 22.3% in [14]; 7.59% in [15]; 40.8% in assay [16].
Consider `NCc1ccc(-c2nc(-c3ccc(Cl)c(O)c3)c(-c3ccncc3)[nH]2)cc1`, for which the inhibition in assay [1] stood at 5.26%; in assay [2] it was 5.85%; in assay [3], 37.7%; in assay [4], 0.84%; in assay [5], 1.92%; in assay [10], 6.34%. The inhibition was 76.6% in assay [17]; 3% in assay [11]; 0.37% in [12]; 1.04% in [13]; 1.56% in assay [14]; 1.02% in assay [15]. The inhibition in assay [16] came out at 4.61%.
Take `Cc1cc(O)cc(C)c1/C=C/c1cncc(-c2nn[nH]n2)c1`: the inhibition in assay [1] was 11.2%; in assay [2], 5.57%; in assay [3] it was 41.3%; in [4] it was -1.14%; in [6], 7.69%; in [7] it was 10.1%. Moreover, the inhibition in assay [8] is 7.48%; in assay [9], 8.79%; in assay [10] it was 4.51%; in assay [17], 60.8%; in assay [11], 1.46%; in [12], 2.18%. For the same compound, the inhibition was found to be 1.54% in [13], 10.4% in assay [14], 6.18% in assay [15] and 35.4% in assay [16].

The record behind these values is ChEMBL document CHEMBL1961873, “Compounds: GSK PKIS; Assays: Nanosyn kinase panel” (2012).
